A short description of test [1]: qHTS Assay for Lipid Storage Modulators (AID 1519; calls by dose curve; on activity change, negative = inhibition: on the % scale 0 is the no-effect control and ±100 the full control effect). Conditions: Drosophila S3 cells, BODIPY lipid droplet/cell ratio, laser cytometry, cells loaded with oleic acid. The procedure, abridged: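 Cells seeded at 5,000 per well were treated with compounds over a concentration series and loaded with oleic acid (400 uM, as added). Lipid droplet fluorescence (488 nm excitation, 500-530 nm channel) was read by laser-scanning cytometry and normalized to 20 uM Triacsin C.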

The nature of test [2]: Counterscreen for APE1 Inhibitors: Fluorescent Dye Displacement Validation Assay (AID 1707).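 Further: plate controls were ThO with dsDNA and no compound for no effect and ThO without dsDNA for full effect.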 Conditions: fluorescent dye displacement from DNA; series mostly up to 57.1 µM. Summed up: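 Thiazole Orange (250 nM) bound to 50 nM TAMRA-labelled dsDNA with tetrahydrofuran abasic site; displacement by DNA-binding compounds lowers fluorescence. Buffer 50 mM Tris-HCl pH 7.5, 50 mM NaCl, 2 mM MgCl2, 0.01% Tween-20; endpoint read at 480/540 nm.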
Background: Counterscreens check selectivity or assay interference.

Test [3] is described as follows: qHTS for differential inhibitors of proliferation of Plasmodium falciparum line 7G8 (AID 1815).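 Further: parasite growth measured after three days of incubation.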 Further: potency means the concentration at half of the fitted maximal effect.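 On activity change, negative = inhibition: plate controls were vehicle wells for no effect and reference inhibitor wells for full effect.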 As to conditions: Plasmodium falciparum 7G8 proliferation inhibition; series mostly up to 28.7 µM.
Test [4] is described as follows: qHTS for differential inhibitors of proliferation of Plasmodium falciparum line GB4 (AID 1816).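 Further: parasite growth measured after 72 h incubation.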 Further: potency means the concentration at half of the fitted maximal effect.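 On activity change, negative = inhibition: 0% = vehicle DMSO and -100% = reference inhibitor.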 Conditions: Potency: Plasmodium falciparum GB4 proliferation inhibition; series mostly up to 28.7 µM. A general note: In qHTS, concentration-response curves come from the screen itself.
Test [5] is described as follows: qHTS for differential inhibitors of proliferation of Plasmodium falciparum line 3D7 (AID 1876). Further: potency means the concentration at half of the fitted maximal effect. As to conditions: P. falciparum 3D7 proliferation inhibition; series mostly up to 28.7 µM.
Test [6] is described as follows: qHTS for differential inhibitors of proliferation of Plasmodium falciparum line D10 (AID 1877).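 Further: parasites grown with compound for 72 h before DNA staining.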 Further: potency means the concentration at half of the fitted maximal effect.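 On activity change, negative = inhibition: plate controls were vehicle wells for no effect and reference inhibitor wells for full effect.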 As to conditions: series mostly up to 28.7 µM.
Test [7] can be described thus: qHTS for differential inhibitors of proliferation of Plasmodium falciparum line Dd2 (AID 1882). Further: nearly all actives have a fitted effect of over 65% in size. Further: potency means the concentration at half of the fitted maximal effect.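 On activity change, negative = inhibition: plate controls were DMSO vehicle for no effect and 0.29 µM artemisinin for full effect.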 Conditions: Potency: Plasmodium falciparum Dd2 proliferation inhibition; series mostly up to 28.7 µM. Summed up:
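Dd2-infected erythrocytes (0.3% parasitemia, 2.5% hematocrit final) incubated with compound 72 h at 37 C, 5% CO2; lysed with saponin/Triton buffer containing SYBR Green I, incubated overnight in the dark, then read by fluorescence (485/535 nm). Normalized to 0.29 uM artemisinin and DMSO.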

Test [8] can be described thus: qHTS for differential inhibitors of proliferation of Plasmodium falciparum line W2 (AID 1883).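 Further: parasites grown with compound for 72 h before lysis and staining.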 Further: potency means the concentration at half of the fitted maximal effect.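 On activity change, negative = inhibition: 0% = vehicle wells and -100% = control inhibitor wells.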 As to conditions: Potency: Plasmodium falciparum W2 proliferation inhibition; series mostly up to 28.7 µM.
The nature of test [9]: qHTS for differential inhibitors of proliferation of Plasmodium falciparum line HB3 (AID 1886).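 Further: parasites grown with compound for 72 h before SYBR Green readout.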 Further: potency means the concentration at half of the fitted maximal effect.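 On activity change, negative = inhibition: plate controls were vehicle for no effect and reference inhibitor for full effect.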 Conditions: Potency: Plasmodium falciparum HB3 proliferation inhibition; series mostly up to 28.7 µM.
Test [10] has as its target ATP-dependent DNA helicase Q1 (Homo sapiens) (UniProt P46063). In words: qHTS Validation Assay for Inhibitors of RecQ-Like Dna Helicase 1 (RECQ1) (AID 2353).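 Further: plate controls were DMSO vehicle for no effect and enzyme-free control for full effect.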 As to conditions: recombinant RECQ1 helicase DNA unwinding assay; series mostly up to 25.6 µM. Summed up:
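50 nM RECQ1T1 preincubated 15 min with compound in Tris pH 8.0 buffer with MgCl2, DTT, Tween-20 and 2.5 ug/ml poly(dI-dC); started with 200 nM TAMRA/BHQ-2 forked duplex and 2 mM ATP. Unwinding read as fluorescence (525/598 nm), two reads 2 h apart.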

Test [11] deals with DNA repair nuclease/redox regulator APEX1 (Homo sapiens) (UniProt P27695). Nature of the test: qHTS Validation Assay for Inhibitors of the Human Apurinic/apyrimidinic Endonuclease 1 (APE1) (AID 1705;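 further: TAMRA fluorescence gain over two minutes as APE1 cuts a quenched THF abasic duplex; on the % scale 0 is the no-effect control and ±100 the full control effect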). Conditions: purified APE1 endonuclease activity, fluorescence, titration; series mostly up to 57.1 µM. The procedure, abridged: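 Endonuclease activity of human APE1 is followed as dequenching when the enzyme incises a tetrahydrofuran abasic site in a short duplex labelled 5'-TAMRA/3'-BHQ-2 (50 nM final), after 15 min enzyme–compound preincubation at room temperature.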

The target of test [12] is Endonuclease 4 (Escherichia coli (strain K12)) (UniProt P0A6C1). Nature of the test: Counterscreen for APE1 Inhibitors: qHTS Validation Assay for Inhibitors of Endonuclease IV (AID 1708). Further: on the % scale 0 is the no-effect control and ±100 the full control effect. As to conditions: E. coli endonuclease IV, DNA cleavage fluorescence; series mostly up to 57.1 µM. Summed up: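 E. coli EndoIV at 2 nM final, preincubated 15 min at room temperature with compound, then 50 nM TAMRA/BHQ-2 THF abasic-site duplex added. Buffer: 50 mM Tris-HCl pH 7.5, 50 mM NaCl, 2 mM MgCl2, 1 mM DTT, 0.01% Tween-20. Kinetic fluorescence increase, third minus first read.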

Test [13] in a line: qHTS Assay for Modulators of Human Peripheral Myelin Protein 22 (PMP22) Expression/Activity (AID 1967; active means well fitted curve in the direction sought with a large enough effect in the signal ratio; the % refers to the signal ratio;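 further: 0% = untreated cells and 100% end not stated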). As to conditions: Cell-based PMP22 reporter, dual-color luciferase ratio, mouse Pmp22 promoter in mouse Schwann cells; series mostly up to 115 µM. The procedure, abridged:
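Quantitative HTS in a mouse Schwann cell line expressing dual click beetle luciferases: Pmp22 promoter (green) and control EF-alpha promoter (red). After 24h treatment, corrected green/red signal ratio gave %Activity relative to untreated cells.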

For test [14], the target named is Ferritin light chain (Equus caballus) (UniProt P02791). In words: qHTS Validation Assay for Identification of Novel General Anesthetics (AID 2323). Further: on the % scale 0 is the no-effect control and ±100 the full control effect. As to conditions: horse apoferritin, anesthetic-site fluorescent probe displacement; series mostly up to 76.9 µM. Summed up: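 Apoferritin from horse spleen (10 uM) was mixed with 1-aminoanthracene at 50% saturation in PBS, then compounds were added. After 10 min at room temperature, fluorescence was read (ex 380 nm, em 535 nm) and normalized to free-probe and complex controls.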

Test [15] concerns the target RecQ-like DNA helicase BLM (Homo sapiens) (UniProt P54132). In words: qHTS Validation Assay for Inhibitors of Bloom's syndrome helicase (BLM) (AID 2364).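 Further: plate controls were DMSO vehicle for no effect and enzyme-free control for full effect.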 Conditions: BLM helicase DNA unwinding, fluorescence, in vitro; series mostly up to 57.1 µM. Summed up:
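50 nM BLM preincubated 15 min at room temperature with compound in pH 8.0 Tris buffer containing 2.5 ug/ml poly(dI-dC); started with 200 nM TAMRA/BHQ-2 forked duplex and 2 mM ATP (final). Unwinding read as TAMRA fluorescence increase, two reads 2 h apart.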

Test [16] is described as follows: Cytometric Cell-Based qHTS for Inhibitors of the mTORC1 Signaling Pathway in MEF (Tsc2-/-, p53-/-) Cells (AID 2660).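 Further: percent of cells above a phospho-rpS6 to PI ratio cutoff in each well; plate controls were DMSO for no effect and rapamycin for full effect.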 Conditions: mTORC1 pathway cytometry; series mostly up to 38.3 µM. Summed up:
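Tsc2-/-, p53-/- MEFs (empty vector) exposed to compound 24 h at 37 C, fixed, stained with Alexa-488 anti-phospho-rpS6 Ser235/236 and propidium iodide. Acumen laser scanning; phospho-S6/PI ratio thresholded against 7.5 nM rapamycin, reported as % positive cells.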

Test [17] is described as follows: High Content Imaging Cell-Based qHTS for Inhibitors of the mTORC1 Signaling Pathway in MEF (Tsc2-/-, p53-/-) Cells (AID 2666).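 Further: percent of cells scored positive for phospho-rpS6 Ser235/236 immunostaining by imaging.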 As to conditions: series mostly up to 38.3 µM. The procedure, abridged:
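Phospho-rpS6 (Ser235/236) immunofluorescence, normalized and scored as % positive cells using rapamycin and DMSO controls, was read in empty-vector Tsc2-/-, p53-/- MEFs after 24 h compound exposure at 37 C; propidium iodide counted cells.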

Records with an inconclusive call do not appear. Activity calls are given as the source filed them. Unless noted, the call rests on the fitted dose curve; in most records, active means well fitted curve in the direction sought with a large enough effect; inconclusive means small, poorly fitted or top-dose-only effect, or another doubt; inactive means no such curve, though single readings can be large; an effect the other way counts as inactive or inconclusive.

Chain of ATP-dependent DNA helicase Q1 (Homo sapiens) (P46063 whole entry, looked up): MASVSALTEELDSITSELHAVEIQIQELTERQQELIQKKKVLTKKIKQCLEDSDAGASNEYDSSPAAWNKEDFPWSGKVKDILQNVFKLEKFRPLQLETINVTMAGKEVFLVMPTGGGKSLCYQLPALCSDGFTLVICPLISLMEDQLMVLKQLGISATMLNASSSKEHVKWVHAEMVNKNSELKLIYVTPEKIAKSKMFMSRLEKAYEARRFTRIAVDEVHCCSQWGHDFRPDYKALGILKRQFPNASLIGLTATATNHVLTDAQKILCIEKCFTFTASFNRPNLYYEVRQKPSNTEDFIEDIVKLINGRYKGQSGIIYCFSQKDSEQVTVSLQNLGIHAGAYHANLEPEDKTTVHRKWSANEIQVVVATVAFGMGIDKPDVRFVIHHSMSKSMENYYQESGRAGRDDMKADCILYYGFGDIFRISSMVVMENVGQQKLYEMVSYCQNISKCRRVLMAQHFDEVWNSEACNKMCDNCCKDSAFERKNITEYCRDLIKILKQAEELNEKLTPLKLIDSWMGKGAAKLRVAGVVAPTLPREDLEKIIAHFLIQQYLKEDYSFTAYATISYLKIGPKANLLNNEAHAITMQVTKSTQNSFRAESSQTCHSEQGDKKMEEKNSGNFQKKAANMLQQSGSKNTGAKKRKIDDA
Chain of DNA repair nuclease/redox regulator APEX1 (Homo sapiens) (P27695 whole entry, looked up): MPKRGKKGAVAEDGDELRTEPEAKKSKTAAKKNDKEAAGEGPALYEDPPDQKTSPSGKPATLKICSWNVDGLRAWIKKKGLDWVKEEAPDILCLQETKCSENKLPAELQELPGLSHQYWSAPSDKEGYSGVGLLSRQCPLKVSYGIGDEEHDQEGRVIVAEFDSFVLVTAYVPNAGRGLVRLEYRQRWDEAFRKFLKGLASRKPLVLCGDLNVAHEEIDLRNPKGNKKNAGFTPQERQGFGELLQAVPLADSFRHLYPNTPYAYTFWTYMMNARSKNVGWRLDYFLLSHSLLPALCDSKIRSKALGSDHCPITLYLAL
Chain of Ferritin light chain (Equus caballus) (P02791 2-175 limits assumed): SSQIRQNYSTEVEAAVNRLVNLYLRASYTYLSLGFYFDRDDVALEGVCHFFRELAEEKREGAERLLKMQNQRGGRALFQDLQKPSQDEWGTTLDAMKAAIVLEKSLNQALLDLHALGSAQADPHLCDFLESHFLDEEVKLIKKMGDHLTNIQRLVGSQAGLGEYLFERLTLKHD
Chain of RecQ-like DNA helicase BLM (Homo sapiens) (P54132 whole entry, looked up): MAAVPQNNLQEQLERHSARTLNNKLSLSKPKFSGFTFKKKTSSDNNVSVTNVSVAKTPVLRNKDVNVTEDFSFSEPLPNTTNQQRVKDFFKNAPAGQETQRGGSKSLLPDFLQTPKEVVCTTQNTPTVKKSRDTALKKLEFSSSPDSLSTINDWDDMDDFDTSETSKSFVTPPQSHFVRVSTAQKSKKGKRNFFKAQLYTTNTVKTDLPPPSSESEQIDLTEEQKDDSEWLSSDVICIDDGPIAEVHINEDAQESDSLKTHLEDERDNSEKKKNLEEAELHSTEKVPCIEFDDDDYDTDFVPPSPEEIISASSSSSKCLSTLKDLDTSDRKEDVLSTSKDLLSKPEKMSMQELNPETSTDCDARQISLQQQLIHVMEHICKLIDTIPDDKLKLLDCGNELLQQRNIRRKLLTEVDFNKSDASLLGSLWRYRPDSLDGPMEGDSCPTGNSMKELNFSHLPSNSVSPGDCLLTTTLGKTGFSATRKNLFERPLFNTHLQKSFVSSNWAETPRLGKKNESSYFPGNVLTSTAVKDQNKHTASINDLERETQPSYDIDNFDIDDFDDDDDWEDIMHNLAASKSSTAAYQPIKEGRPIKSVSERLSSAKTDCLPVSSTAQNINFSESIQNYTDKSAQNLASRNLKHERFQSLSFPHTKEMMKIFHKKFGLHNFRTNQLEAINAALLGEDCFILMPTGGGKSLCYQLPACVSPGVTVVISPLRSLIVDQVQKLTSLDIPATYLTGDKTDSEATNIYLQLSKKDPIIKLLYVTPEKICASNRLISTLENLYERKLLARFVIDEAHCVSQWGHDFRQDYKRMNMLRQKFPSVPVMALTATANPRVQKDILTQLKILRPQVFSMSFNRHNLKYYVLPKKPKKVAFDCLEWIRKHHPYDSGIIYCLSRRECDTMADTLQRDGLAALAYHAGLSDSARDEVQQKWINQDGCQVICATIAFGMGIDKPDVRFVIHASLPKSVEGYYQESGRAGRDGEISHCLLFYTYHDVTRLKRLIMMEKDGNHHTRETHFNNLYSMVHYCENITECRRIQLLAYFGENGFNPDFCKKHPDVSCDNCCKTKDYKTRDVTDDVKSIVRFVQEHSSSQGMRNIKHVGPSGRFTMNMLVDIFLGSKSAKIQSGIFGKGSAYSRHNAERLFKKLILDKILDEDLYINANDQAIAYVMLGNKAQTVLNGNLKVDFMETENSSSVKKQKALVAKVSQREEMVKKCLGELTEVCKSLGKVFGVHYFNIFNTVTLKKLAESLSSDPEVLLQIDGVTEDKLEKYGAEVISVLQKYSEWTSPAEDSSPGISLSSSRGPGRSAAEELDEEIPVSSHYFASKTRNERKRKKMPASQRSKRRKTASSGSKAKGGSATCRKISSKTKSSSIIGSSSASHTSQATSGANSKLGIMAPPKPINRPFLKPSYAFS

For `CCCCCCC(C)(C)c1ccc([C@@H]2C[C@H](O)CC[C@H]2CCCO)c(O)c1`, in [1] (at 57.5 µM (top of the series)), the activity change, negative = inhibition was -5.44% (inactive). The max response was 8.54% in [1] (measured here: cell count channel max response) and 2.73% in test [1] (measured here: lipid channel max response). Moreover, the Potency result in test [2] and in [10] was “inactive” each time. Further, the Potency is 1780 nM (active) in test [3]; 2240 nM (active) in test [4]; 5010 nM (active) in test [5]; 7940 nM (active) in [6]; 4470 nM (active) in test [7]; 2240 nM (active) in test [8]. For the same molecule, the Potency in test [9] is 2820 nM (active).

With `NC(C(=O)O)c1cc(=O)[nH]o1` (configuration not stated), the Potency result in test [11], in test [2], in test [12], in test [3], in [4] and in test [5] was “inactive” each time. The Potency result in test [6], in [7], in test [8], in test [9], in test [10] and in test [15] was “inactive” in each case. For the same molecule, the Potency entry in [16] and in [17] was “inactive” each time. For the same molecule, the result in test [13] and in [14] was inactive.

For `C[C@]12Cc3cn4c(nc3C=C1CCC1C2CC[C@@]2(C)[C@H]1CC[C@@]2(O)C#N)nc1ccccc14` (some centres not stated), the Potency entry in test [11], in test [2], in [12], in test [10], in test [16] and in test [17] was “inactive” throughout. Moreover, the Potency in test [3] was 1260 nM (active); in test [4], 3160 nM (active); in [5], 2820 nM (active); in test [6] it was 5010 nM (active); in [7] it was 3550 nM (active); in [8], 2820 nM (active). In addition, in test [9], the Potency is 5620 nM (active). In addition, the result in test [14] was inactive.

Regarding `C[Se]C[C@H](N)C(=O)O`, the Potency entry in test [11], in test [2], in test [12], in test [3], in test [4] and in [5] was “inactive” each time. Besides, the Potency result in [6], in [7], in [8], in test [9], in test [10] and in test [16] was “inactive” throughout. Further, the Potency entry in [17] is “inactive”. The outcome in test [14] was inactive.

For the molecule `C[C@H](Cc1ccc2c(c1)OC(C(=O)O)(C(=O)O)O2)NC[C@H](O)c1cccc(Cl)c1`, the Potency result in test [11], in [2], in test [12], in test [3], in [4] and in [5] was “inactive” throughout. In addition, the Potency entry in [6], in [7], in test [8], in test [9], in [10] and in test [15] was “inactive” in each case. For the same molecule, the Potency result in test [16] and in test [17] was “inactive” each time. For the same molecule, the outcome in [13] and in [14] was inactive.

Regarding `NC(=O)CI`, the Potency result in test [11], in test [2], in [12], in test [3], in test [4] and in [5] was “inactive” throughout. For the same molecule, the Potency result in test [6], in test [7], in test [8], in test [9], in [10] and in test [16] was “inactive” each time. Also, the Potency result in [17] is “inactive”.

Regarding `CCN(CC)c1ncnc2c1ncn2[C@@H]1O[C@H](COP(=O)(O)OP(=O)(O)C(Br)(Br)P(=O)(O)O)[C@@H](O)[C@H]1O`, the Potency entry in test [11], in test [2], in [12], in test [3], in test [4] and in [5] was “inactive” in each case. The Potency result in [6], in test [7], in test [8], in test [9] and in test [10] was “inactive” in each case. Further, the outcome in test [13] and in test [14] was inactive.

On to `CP(=O)(O)C1=CCNCC1`, for which the Potency result in test [11], in [2], in test [12], in test [3], in test [4] and in [5] was “inactive” each time. Also, the Potency entry in test [6], in test [7], in test [8], in test [9], in test [10] and in test [16] was “inactive” throughout. Also, the Potency entry in [17] is “inactive”. Moreover, the outcome in test [14] was inactive.
